Active and inactive are the calls of the source.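 Rule for the calls: active = clear growth inhibition over 72 hours in leukemia cell lines carrying a fused MLL gene, giving a fitted IC50; inactive = the rest.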

The experiment can be described thus: Confirmation of Inhibitors Targeting the Menin-MLL Interaction in MLL Related Leukemias: Confirmation in an MLL leukemia cell growth assay. The note with it: MV4-11 MLL-AF4 leukemia growth, MTT absorbance, 72 h; series mostly up to 50 µM. The text has this:
qHTS Assay for Inhibitors Targeting the Menin-MLL Interaction in MLL Related Leukemias NIH Chemical Genomics Center [NCGC] NIH Molecular Libraries Probe Centers Network [MLPCN] MLPCN Grant: MH084875-01A1 Assay Submitter (PI): Jolanta Grembecka, Tomasz Cierpicki, University of Virginia Translocations of the MLL (Mixed Lineage Leukemia) gene are frequently found in human leukemias affecting both children and adults. Fusion of MLL to one of more than 60 genes results in generation of oncogenic proteins upregulating Hox genes, which are vital to blood cell development. Patients harboring fusion of the MLL gene suffer from aggressive leukemias and respond poorly to available therapies. All of the oncogenic fusion proteins have a preserved N-terminal fragment of MLL that has been identified to interact with menin. It has been recently discovered that association with menin is critical to the leukemogenic activity of the MLL fusion oncoproteins. […] We have developed and optimized a fluorescence polarization-based assay for the identification of Menin-MLL inhibitors. […]
Inhibition of cell proliferation in the MLL leukemia cells: MV4-11 (MLL-AF4), ML-2 (MLL-AF6) KOPN-8 (MLL-ENL) induced by compound measured after 72h treatment, as detected by the MTT cell viability assay. […] Plates were read for absorbance at 570 nm using a PHERAstar BMG microplate reader. […]
On to `N#Cc1ccc(OCCCN2CCC(C(O)(c3ccccc3)C3CCCC3)CC2)cc1` (configuration not stated), for which the IC50 was 12.8 µM (active).
Then `N#Cc1ccc(OCCCN2CCC(C(O)c3ccccc3)CC2)cc1` (configuration not stated), with “inactive”.

Broadly, the IC50 is the concentration that gives 50% inhibition.

The values are drawn from PubChem BioAssay AID504613 (National Center for Advancing Translational Sciences (NCATS), 2011).
